The text below walks through data of PubChem BioAssay AID652183 (National Center for Advancing Translational Sciences (NCATS), 2013).

Structures are written as SMILES. Records with an inconclusive call do not appear. Where a call stands in place of a potency, no number is given. Activity calls are given as the source filed them. Calls follow the shape of the dose curve; as a rule, active = well fitted inhibition curve with a large enough effect; inconclusive = small, poorly fitted or top-dose-only effect; inactive = no such curve, though single readings can be large or run the other way.

The nature of this assay: qHTS Assay for Lipid Storage Modulators: Differentiation Assay against Probe and Analogs. The conditions noted are these: 3T3-L1 adipocyte differentiation, BODIPY lipid imaging, 8 d; series mostly up to 20 µM. The text has this: Storing lipids as a reservoir for energy or the anabolism of elementary metabolites is a common feature of probably all cells and is conserved from bacteria to humans. The universal cellular lipid storage organelle is the so-called lipid storage droplet (LD). Although ubiquitous, LDs share a simple structure composed of a hydrophobic core that harbors the storage lipids, which is shielded by a droplet-specific phospholipid monolayer to which proteins are attached. The current model of LD biogenesis involves an incorporation of the lipid core into the membrane leaflets of the endoplasmic reticulum (ER) followed by a subsequent budding-like maturation of a LD, which ultimately pinches off. Once released, LD volume can increase by localized lipogenesis or fusion of existing droplets. Storage lipids are re-mobilized enzymatically by lipase activity. Lipase regulation in the adipocyte is heavily studied and involves multiple components including catecholamine signaling, the LD-associated proteins Perilipin and comparative gene identification-58 (CGI-58) and at least two lipases named hormone sensitive lipase (HSL) and adipocyte triglyceride lipase (ATGL). LD regulation outside of the adipocyte is poorly understood and only few components are known. However, there is an urgent need to learn more about ectopic fat depots as mislocalized storage of lipids, for example in the liver or muscle, is an eminent health problem associated with insulin resistance or the metabolic syndrome. We developed a laser-scanning cytometer assay to enable 1,536-well screening and combined the results of the small molecules screen with an RNAi database based on lipid storage. […] NIH Chemical Genomics Center [NCGC] MLPCN Grant: MH085686 Assay Submitter (PI): Mathias Beller, Max-Planck-Institut fur Biophysikalische Chemie
3T3L1 cells were obtained from ATCC (CL-173). Pre-adipocyte medium (PM-1), differentiation medium (DM-2) and after adipocyte medium (AM-1) were purchased from Zen-Bio (# PM-1-L1, DM-2-L1, AM-1-L1). 200 uL of PM-1containing 3,000 cells was dispensed into each well of a 96-well plate (Corning, #3340), and the assay plates were incubated at 37 °C, 95% humidity and 5% CO2 for 3-5 days. The differentiation of pre-adipocyte to adipocyte was induced by removing the pre-adipocyte medium and replacing with 200 uL of differentiation medium. 1 uL of compounds at different concentrations dissolved in differentiation medium were added to the assay plates, along with medium exchange for differentiation to test their effects on adipocyte differentiation. The final DMSO concentration was 0.5%.Triacsin C (Sigma-Aldrich T-4540), an inhibitor of long-chain fatty acyl CoA synthetase that blocks synthesis of triglycerides, was used as a positive control for lipid under-storage. […]
On to `CCOc1ccc(CCNC(=O)c2cc3sccc3n2CCN(C)C)cc1OCC`, for which the Potency entry was “inactive”. Then `CCOc1ccc(CCNC(=O)c2cc3sccc3n2Cc2ccc(F)cc2F)cc1OCC`, with “inactive”; and `CCOc1ccc(CCNC(=O)c2cc3ccccc3n2Cc2ccccn2)cc1OCC`, with 12.6 µM (active); and `CCOC(=O)C1CCN(C(=O)C2(NC(=O)Nc3ccccc3Cl)CCCC2)CC1`, with “inactive”.
